# Vif imaging = blocks HIV Vif function. HEK293T cells, Vif self-association by quenched fluorescence, imaging, 24 h. inhibition, % at 7.49 µM. actives 0.35% (n = 340,000). AID 602346; in the data active means inhibition above about 50%, passing the limit was not always enough
# FGF22 binding = binders of recombinant human FGF22 by thermal shift | Q9HCT0 | SYPRO orange fluorescence; percent of sucrose octasulfate shift, DMSO zero | activity (Tm shift, normalised), % at 9.99 µM | actives 1.5% (n = 340,000);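 active means mean Tm shift, scaled 0 neutral to 100 positive control, at about 1.3% or above, every replicate too, limit read from the data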
# Target sequence (Q9HCT0 whole entry, looked up): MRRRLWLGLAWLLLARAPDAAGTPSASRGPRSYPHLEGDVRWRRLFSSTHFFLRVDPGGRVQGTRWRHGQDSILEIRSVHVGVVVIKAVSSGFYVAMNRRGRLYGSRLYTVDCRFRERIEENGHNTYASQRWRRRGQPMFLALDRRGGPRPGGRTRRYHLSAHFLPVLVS
# CFTR F508del cor = correctors of CFTR F508del function in bronchial epithelial cells; CFBE cells, YFP halide quenching; stimulated with forskolin plus potentiator P3; % fluorescence drop versus neutral controls; actives 0.36% (n = 350,000); activity (quench increase), % at 7.58 µM; AID 720511;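 active means mean added fluorescence quench of at least 8% versus neutral control, with both replicates also reaching 8%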;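 further: cells transiently co-express mutant CFTR-F508del with the halide-sensitive YFP; corrector assay measuring rescue of mutant channel to the surface after 24 h compound exposure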
# Active calls of the source: *; ? = inconclusive; nt = not tested or not shown. This is a sample that favours compounds with a hit; in the whole collection about 1.7% have one here.
SMILES,Vif imaging,FGF22 binding,CFTR F508del cor
COc1ccccc1NC(=O)C1=C(C)NC(=O)NC1c1ccccc1[N+](=O)[O-] (configuration not stated),0,43*,-3
CCN(CC)CCNC(=O)C(=O)Nc1ccc2c(c1)N(S(=O)(=O)c1cccs1)CCC2,-1,0,-4
C[C@H](CO)N1C[C@H](C)[C@@H](CN(C)S(C)(=O)=O)Oc2ccc(NC(=O)Nc3cccc4ccccc34)cc2CC1=O,nt,0,3
Cc1nn(-c2ccccc2)c(C)c1/C=N/NC(=O)c1cc(-c2ccc(Br)s2)[nH]n1,-19,nt,nt
CO[C@@H]1CN(C)C(=O)c2ccc(NS(C)(=O)=O)cc2OC[C@@H](C)N(C(=O)c2ccc3c(c2)OCO3)C[C@@H]1C,nt,nt,0
NC(c1ccc(F)c(F)c1)c1nc(-c2cc(F)cc(F)c2)cs1 (configuration not stated),?,-1,-2
C[C@H](CO)N1C[C@H](C)[C@H](CN(C)Cc2ccc(Cl)c(Cl)c2)Oc2ccc(NS(=O)(=O)c3cccs3)cc2CC1=O,nt,0,0
C[C@@H]1CCCCO[C@H](CN(C)Cc2ccncc2)[C@@H](C)CN([C@@H](C)CO)C(=O)c2cc(N(C)C)ccc2O1,nt,-1,0
C[C@@H]1CCCCO[C@H](CN(C)Cc2ccc3c(c2)OCO3)[C@H](C)CN([C@@H](C)CO)C(=O)c2cc(NC(=O)C3CCCCC3)ccc2O1,nt,0,0
OC(CNCC#Cc1ccccc1)c1ccccc1 (configuration not stated),4,0,-1
CNC[C@H]1Oc2cc(-c3ccccc3F)ccc2S(=O)(=O)N([C@H](C)CO)C[C@@H]1C,nt,0,0
O=C(C=CC(=O)OC1CCCCC1)OC1CCCCC1,17,0,0
O=C(NC[C@@H]1[C@H](c2ccccc2)[C@H](CO)N1CC1CCCC1)c1ccncc1,nt,nt,1
Cc1ccc(NC(=O)CSc2n[nH]c(-c3ccncc3)n2)c(C)c1,14,0,-2
Cc1ccc(NC(=O)c2nc[nH]c2C(=O)N(C)CCO)cc1,-1,0,4
O=C(C[C@H]1C=C[C@H](NS(=O)(=O)c2ccc(F)cc2)[C@@H](CO)O1)N1CCC(Cc2ccccc2)CC1,nt,0,2
Cc1cc(-c2ccccc2)nc(SC(C(=O)O)c2ccccc2)n1 (configuration not stated),26,43*,-2
O=C(CSc1nc2c(c(C(F)(F)F)n1)CCc1ccccc1-2)NCc1ccco1,3,nt,nt
COc1ccc(C(=O)c2ccc(OC)c(OC)c2)cc1OC,-2,nt,nt
CC1=CC(C)(C)NC(=S)N1c1ccc([N+](=O)[O-])cc1,-7,43*,2
CCC(=O)N1[C@@H](CO)[C@@H](c2ccccc2)[C@@H]1CN(CC)C(=O)c1ccccc1,nt,0,2
Cc1ccc(S(=O)(=O)Nc2ccc3c(c2)CC(=O)N([C@H](C)CO)C[C@@H](C)[C@@H](CN(C)Cc2ccccc2)O3)cc1,nt,0,2
O=S(=O)(Cc1ccccc1)N1CCCCN2[C@H](CO)[C@@H](c3ccc(-c4ccccc4)cc3)[C@H]2C1,nt,0,-2
O=C(CSc1ncn[nH]1)NC1CCCc2ccccc21 (configuration not stated),-1,43*,-2
C[C@@H]1CCCCO[C@@H](CN(C)CC2CC2)[C@@H](C)CN([C@H](C)CO)C(=O)c2cc(NC(=O)CCC(F)(F)F)ccc2O1,nt,0,1
SMILES,Vif imaging,FGF22 binding,CFTR F508del cor
Cc1ccc(C(NC(=O)N2CCN(C)CC2)C(Cl)Cl)cc1F (configuration not stated),12,44*,-1
CCC(=O)Nc1sc2c(c1C#N)CC(C)(C)NC2(C)C,13,nt,nt
CCCOc1cc(N(CC)CC)ccc1/C=C(/C#N)c1nc2ccc(C)cc2[nH]1,nt,0,34*
CC(OC(=O)C1=COCCO1)C(=O)Nc1cc(S(=O)(=O)N2CCCCC2)ccc1Cl (configuration not stated),-1,43*,0
C/C(=N\NC(=O)c1ccc([N+](=O)[O-])cc1)c1cccc([N+](=O)[O-])c1,9,0,-4
O=S(=O)(c1ccc(Cl)cc1Cl)n1ccc2cccnc21,-5,43*,0
O=S(=O)(Nc1cc(S(=O)(=O)N2CCOCC2)ccc1N1CCOCC1)c1ccc2c(c1)OCCO2,2,44*,-1
Cn1c(=O)cc(OCCCC(=O)NCc2ccccn2)c2ccccc21,9,nt,nt
COc1ccc(OC)c(CC(=O)NC(c2ccccc2)c2ccccc2)c1,-1,0,0
C=CCNC(=S)Nc1cccc([N+](=O)[O-])c1,0,0,-2
COc1ccc(N2C(=O)CC(Sc3nnc(-c4ccccc4F)n3C)C2=O)cc1 (configuration not stated),0,43*,-6
O=C(O)c1ccc(/C=C2/SC(=S)N(Cc3ccccc3)C2=O)cc1,-9,0,0
O=C1CN(C(=O)c2ccccc2F)c2ccccc2N1,1,nt,nt
CN1c2ccccc2C(C)(C)[C@]12C=Cc1cc(O)ccc1O2,74*,nt,nt
COC(=O)C1=C(C)NC(=O)NC1c1ccco1 (configuration not stated),10,43*,3
Cc1nnc(NC(=O)c2cc3n(n2)C(C(F)(F)F)CC(C2CC2)N3)s1 (configuration not stated),9,nt,nt
Cc1noc(C)c1S(=O)(=O)Nc1cccc2c1O[C@@H](CN(C)C(=O)NC1CCCCC1)[C@@H](C)CN([C@@H](C)CO)C2=O,nt,0,0
O=C(OCc1cn([C@@H]2C[C@H](c3ccccc3)N(Cc3cccs3)C[C@H]2O)nn1)c1ccccc1,-1,44*,-5
Cc1cc(N)ccc1NC(=O)c1ccccc1,8,nt,nt
COc1cccc(C2c3cc4c(cc3OC(NNC(N)=O)C2C)OCO4)c1O (configuration not stated),-4,-1,8.9*
C[C@@H]1CCCCO[C@@H](CN(C)C(=O)Nc2ccccc2)[C@H](C)CN([C@H](C)CO)C(=O)c2cc(NS(=O)(=O)c3ccc(Cl)cc3)ccc2O1,nt,3.6*,-2
COCCCN1C(=O)C(=O)/C(=C(/O)c2ccc(S(=O)(=O)N3CCCCC3)cc2)C1c1ccc(O)c(OC)c1 (configuration not stated),-5,0,-4
CCOc1cc(CO)cc(Br)c1OCC(=O)Nc1ccccc1C,-12,43*,2
COc1ccc(CNC(=S)NCc2ccc(OC(C)C)cc2)cc1,-1,43*,1
COc1ccccc1-c1ccc2c(c1)O[C@H](CN(C)C(=O)c1cccnc1)[C@@H](C)CN([C@@H](C)CO)S2(=O)=O,nt,0,-3
SMILES,Vif imaging,FGF22 binding,CFTR F508del cor
CO[C@H]1CN(C)C(=O)c2cc(NS(C)(=O)=O)ccc2OC[C@H](C)N(C(=O)C2CCCCC2)C[C@H]1C,nt,0,-1
CSc1sc(C(=O)O)c(C)c1C(C)=O,56*,nt,nt
Cc1ccc(CN2CCN(Cc3cn(C)nc3C)CC2CCO)o1 (configuration not stated),-3,43*,-1
Nc1ncnc2c1ncn2C1OC(CO)C2OC21 (configuration not stated),-5,0,1
C[C@@H]1CN([C@@H](C)CO)C(=O)c2cc(N(C)C)ccc2O[C@@H](C)CCCCO[C@H]1CN(C)S(=O)(=O)c1ccccc1,nt,nt,-1
NC(=O)C1CCN(C(=O)c2ccc3c(=O)n(Cc4ccco4)c(SCC(=O)c4ccccc4)nc3c2)CC1,-6,44*,0

# Compound activity (PubChem)
